In PubChem BioAssay AID1159580 (chemical genetic matrix, 2015):
Out of some 5,500 compounds screened, about 2,000 (36%) were called active. About 18% were inconclusive and are not listed. Rule as the data show it: active = normalized growth mostly below about 0.91 (no sharp cut-off); inconclusive = no clear call, values can overlap the other calls; inactive = mostly above about 0.92. The list shows a part of the results.

Assay: chemical genetic growth profiling, strain panel (AID 1159580);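 also: tested at 20 µM; growth read once vehicle control cultures reached saturation at 30 °C; 1 = growth at the plate median or of vehicle wells; lower values mean less growth of the strain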
Details: growth OD
[1] = S. cerevisiae deletion strains, locus YDL101C, strain DUN1, hits give low values
[2] = S. cerevisiae deletion strains, locus YHR030C, strain SLT2, hits give low values

Measured: normalized growth

CCCOc1ccccc1/C=N\NC(=S)Nc1cccc(F)c1
inactive: S. cerevisiae deletion strains, locus YAL013W, strain DEP1, hits give low values 0.999 | S. cerevisiae deletion strains, locus YBR229C, strain ROT2, hits give low values 1.02 | S. cerevisiae deletion strains, locus YCL061C, strain MRC1, hits give low values 1.01 | [1] 1.04 | S. cerevisiae deletion strains, locus YDR150W, strain NUM1, hits give low values 1 | S. cerevisiae deletion strains, locus YEL061C, strain CIN8, hits give low values 1 | S. cerevisiae deletion strains, locus YGR078C, strain PAC10, hits give low values 1 | S. cerevisiae deletion strains, locus YGR229C, strain SMI1, hits give low values 1.01 | [2] 0.921 | S. cerevisiae deletion strains, locus YHR087W, strain rtc3, hits give low values 1.03 | S. cerevisiae deletion strains, locus YJL187C, strain SWE1, hits give low values 1 | S. cerevisiae deletion strains, locus YJR043C, strain POL32, hits give low values 1.01 | S. cerevisiae deletion strains, locus YJR075W, strain HOC1, hits give low values 1.08 | S. cerevisiae deletion strains, locus YLR039C, strain RIC1, hits give low values 1.02 | S. cerevisiae deletion strains, locus YLR058C, strain SHM2 (second series), hits give low values 1 | S. cerevisiae deletion strains, locus YLR085C, strain ARP6, hits give low values 0.882 | S. cerevisiae deletion strains, locus YLR262C, strain YPT6, hits give low values 1.02 | S. cerevisiae deletion strains, locus YML094W, strain GIM5, hits give low values 1.01 | S. cerevisiae deletion strains, locus YMR219W, strain ESC1, hits give low values 1.01 | S. cerevisiae deletion strains, locus YMR263W, strain SAP30, hits give low values 0.966 | S. cerevisiae deletion strains, locus YMR307W, strain GAS1, hits give low values 0.93 | S. cerevisiae deletion strains, locus YNL153C, strain GIM3, hits give low values 1 | S. cerevisiae deletion strains, locus YNL298W, strain CLA4 (second series), hits give low values 0.983 | S. cerevisiae deletion strains, locus YNL322C, strain KRE1, hits give low values 1.03 | S. cerevisiae deletion strains, locus YNR030W, strain Alg12, hits give low values 0.988 | S. cerevisiae deletion strains, locus YPL055C, strain LGE1, hits give low values 0.945 | S. cerevisiae deletion strains, locus YPL241C, strain CIN2, hits give low values 0.996 | S. cerevisiae deletion strains, locus YPR135W, strain CTF4, hits give low values 0.987 | S. cerevisiae strains, strain wild type, hits give low values 1

Cc1cccc(NC(=S)N/N=C\c2ccc(F)cc2)c1
inactive: S. cerevisiae deletion strains, locus YAR019C, strain CDC15, hits give low values 0.96 | S. cerevisiae deletion strains, locus YBL105C, strain PKC1, hits give low values 0.966 | S. cerevisiae deletion strains, locus YBR135W, strain CKS1, hits give low values 0.966 | S. cerevisiae deletion strains, locus YBR136W, strain MEC1, hits give low values 0.965 | S. cerevisiae deletion strains, locus YBR160W, strain CDC28, hits give low values 0.958 | S. cerevisiae deletion strains, locus YDL017W, strain CDC7, hits give low values 0.958 | S. cerevisiae deletion strains, locus YDL028C, strain MPS1, hits give low values 0.958 | [1] 0.967 | S. cerevisiae deletion strains, locus YDL108W, strain KIN28, hits give low values 0.962 | S. cerevisiae deletion strains, locus YDL132W, strain cdc53, hits give low values 0.934 | S. cerevisiae deletion strains, locus YDL214C, strain PRR2, hits give low values 0.867 | S. cerevisiae deletion strains, locus YDR052C, strain DBF4, hits give low values 0.956 | S. cerevisiae deletion strains, locus YDR054C, strain cdc34, hits give low values 0.938 | S. cerevisiae deletion strains, locus YDR226W, strain ADK1, hits give low values 0.952 | S. cerevisiae deletion strains, locus YDR477W, strain SNF1, hits give low values 0.835 | S. cerevisiae deletion strains, locus YER123W, strain YCK3, hits give low values 0.806 | S. cerevisiae deletion strains, locus YER133W, strain GLC7, hits give low values 0.847 | S. cerevisiae deletion strains, locus YFL009W, strain cdc4, hits give low values 0.953 | S. cerevisiae deletion strains, locus YFL029C, strain CAK1, hits give low values 0.954 | S. cerevisiae deletion strains, locus YFR003C, strain YPI1, hits give low values 0.972 | S. cerevisiae deletion strains, locus YFR019W, strain FAB1, hits give low values 0.919 | S. cerevisiae deletion strains, locus YFR028C, strain CDC14, hits give low values 0.954 | S. cerevisiae deletion strains, locus YGR040W, strain KSS1, hits give low values 0.824 | S. cerevisiae deletion strains, locus YGR052W, strain FMP48, hits give low values 0.871 | S. cerevisiae deletion strains, locus YGR092W, strain DBF2, hits give low values 0.691 | S. cerevisiae deletion strains, locus YHR079C, strain IRE1, hits give low values 0.762 | S. cerevisiae deletion strains, locus YHR082C, strain KSP1, hits give low values 0.825 | S. cerevisiae deletion strains, locus YHR205W, strain SCH9, hits give low values 0.874 | S. cerevisiae deletion strains, locus YIL147C, strain SLN1, hits give low values 0.963 | S. cerevisiae deletion strains, locus YJL095W, strain BCK1, hits give low values 0.834 | S. cerevisiae deletion strains, locus YJL128C, strain PBS2, hits give low values 0.98 | S. cerevisiae deletion strains, locus YJL157C, strain FAR1, hits give low values 0.876 | S. cerevisiae deletion strains, locus YJR016C, strain ILV3, hits give low values 0.961 | S. cerevisiae deletion strains, locus YJR066W, strain TOR1, hits give low values 0.773 | S. cerevisiae deletion strains, locus YKL048C, strain ELM1, hits give low values 0.919 | S. cerevisiae deletion strains, locus YKL067W, strain YNK1, hits give low values 0.9 | S. cerevisiae deletion strains, locus YKL101W, strain HSL1, hits give low values 0.884 | S. cerevisiae deletion strains, locus YKL193C, strain SDS22, hits give low values 0.961 | S. cerevisiae deletion strains, locus YKL203C, strain TOR2, hits give low values 0.844 | S. cerevisiae deletion strains, locus YLR133W, strain CKI1, hits give low values 0.847 | S. cerevisiae deletion strains, locus YLR403W, strain SFP1, hits give low values 0.789 | S. cerevisiae deletion strains, locus YML070W, strain DAK1, hits give low values 0.88 | S. cerevisiae deletion strains, locus YMR001C, strain CDC5, hits give low values 0.965 | S. cerevisiae deletion strains, locus YMR205C, strain PFK2 (second series), hits give low values 0.879 | S. cerevisiae deletion strains, locus YMR277W, strain FCP1, hits give low values 0.958 | S. cerevisiae deletion strains, locus YNL006W, strain LST8, hits give low values 0.967 | S. cerevisiae deletion strains, locus YNL020C, strain ARK1, hits give low values 0.853 | S. cerevisiae deletion strains, locus YNL161W, strain CBK1, hits give low values 0.969 | S. cerevisiae deletion strains, locus YNL183C, strain NPR1, hits give low values 0.749 | S. cerevisiae deletion strains, locus YNL207W, strain RIO2, hits give low values 0.946 | S. cerevisiae deletion strains, locus YNL222W, strain SSU72, hits give low values 0.965 | S. cerevisiae deletion strains, locus YNL307C, strain MCK1 (second series), hits give low values 0.788 | S. cerevisiae deletion strains, locus YOL078W, strain AVO1, hits give low values 0.953 | S. cerevisiae deletion strains, locus YOL136C, strain PFK27, hits give low values 0.844 | S. cerevisiae deletion strains, locus YOR061W, strain CKA2, hits give low values 0.839 | S. cerevisiae deletion strains, locus YOR119C, strain RIO1, hits give low values 0.915 | S. cerevisiae deletion strains, locus YOR231W, strain MKK1, hits give low values 0.843 | S. cerevisiae deletion strains, locus YOR329C, strain SCD5, hits give low values 0.959 | S. cerevisiae deletion strains, locus YPL031C, strain PHO85, hits give low values 0.794 | S. cerevisiae deletion strains, locus YPL153C, strain RAD53, hits give low values 0.773 | S. cerevisiae deletion strains, locus YPL204W, strain HRR25, hits give low values 0.795 | S. cerevisiae deletion strains, locus YPL209C, strain IPL1, hits give low values 0.964 | S. cerevisiae deletion strains, locus YPR025C, strain CCL1, hits give low values 0.961 | S. cerevisiae deletion strains, locus YPR106W, strain ISR1, hits give low values 0.968 | S. cerevisiae deletion strains, locus YPR111W, strain DBF20, hits give low values 0.965 | S. cerevisiae deletion strains, strain NNK1, hits give low values 0.967 | S. cerevisiae deletion strains, strain TSCII, hits give low values 0.961
active: [2] 0.821 | S. cerevisiae deletion strains, locus YJR066W, strain TOR1 (second series), hits give low values 0.601 | S. cerevisiae deletion strains, locus YLR113W, strain HOG1, hits give low values 0.847 | S. cerevisiae deletion strains, locus YPL256C, strain CLN2, hits give low values 0.843
